Test results from PubChem BioAssay AID1851 (National Center for Advancing Translational Sciences (NCATS), 2009).
The campaign covered roughly 16,000 compounds. About 5,100 (32%) were called active. About 25% were inconclusive and are not listed. The call rests on the fitted dose curve; in most records, active means well fitted curve in the direction sought with a large enough effect; inconclusive means small, poorly fitted or top-dose-only effect, or effect the other way; inactive means no such curve, though single readings can be large or run the other way. Some of the results follow.

Biological target: Cytochrome P450 3A4 (Homo sapiens) (UniProt P08684)
Sequence (P08684 whole entry, looked up): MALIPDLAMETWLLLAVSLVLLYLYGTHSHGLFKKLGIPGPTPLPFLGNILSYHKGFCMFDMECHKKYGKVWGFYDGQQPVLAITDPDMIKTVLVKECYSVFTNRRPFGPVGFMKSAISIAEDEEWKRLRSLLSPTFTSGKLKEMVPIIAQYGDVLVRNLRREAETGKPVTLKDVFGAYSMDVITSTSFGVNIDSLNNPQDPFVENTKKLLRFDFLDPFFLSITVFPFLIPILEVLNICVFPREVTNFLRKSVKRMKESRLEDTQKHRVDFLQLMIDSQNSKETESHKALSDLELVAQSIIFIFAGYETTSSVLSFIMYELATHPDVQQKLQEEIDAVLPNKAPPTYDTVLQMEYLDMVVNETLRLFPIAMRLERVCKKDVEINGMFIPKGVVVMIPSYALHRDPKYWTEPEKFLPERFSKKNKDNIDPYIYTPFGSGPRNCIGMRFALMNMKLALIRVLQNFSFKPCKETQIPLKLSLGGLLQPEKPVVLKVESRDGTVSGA
Assay: Cytochrome panel assay with activity outcomes
Conditions: recombinant CYP, pro-luciferin dealkylation, luminescence, p450-cyp3a4; series mostly up to 57.1 µM
On the % scale 0 is the no-effect control and ±100 the full control effect.

AC50, inactive:
CN(C)CC/C=C1\c2ccccc2COc2ccccc21
CCOc1cc(/C=N/NC(=O)CNc2cccc(C)c2)ccc1OC(=O)c1ccccc1
CN(C)C(=O)Oc1cccc([N+](C)(C)C)c1
Clc1ccccc1-c1cc(NCCN2CCOCC2)ncn1
CC(C)NC[C@H]1CCc2cc(CO)c([N+](=O)[O-])cc2N1
O=C(NCC1CCCO1)c1ccc(CS(=O)(=O)Cc2ccc(F)cc2)o1 (centres undefined)
CCCCSc1nnc(-c2ccc(C)cc2)n1C
C[C@@H](C[N+](C)(C)C)OC(N)=O
CCOC(=O)/C(C(N)=NCCCO)=C(/O)c1ccccc1
Cc1cc(-c2ccc(/C=N/n3cnnc3)o2)c([N+](=O)[O-])cc1C
O=C(Nc1cccc(-c2nc3ncccc3o2)c1)c1sc2cc(Cl)ccc2c1Cl
Cc1ccc(/C=N/NC(=O)Cn2nccc2C)o1
O=C(Nc1ccccn1)c1ccco1
CCOC(=O)c1sc2nc3c(cc2c1N)COC(C(C)C)C3 (centres undefined)
O=C(O)[C@@H](O)[C@@H](O)[C@@H](O)[C@@H](O)C(=O)O (tested in a mixture with another compound)
CCC(=O)OCC(=O)[C@@]1(OC(=O)CC)[C@H](C)C[C@@H]2[C@H]3CCC4=CC(=O)C=C[C@]4(C)[C@]3(Cl)[C@@H](O)C[C@@]21C
COc1cc(Cn2cnnn2)ccc1O
CN1CCN(c2ccc([N+](=O)[O-])cc2S(=O)(=O)N2CCOCC2)CC1
CC1=N/C(=C\c2ccc([N+](=O)[O-])cc2)C(=O)N1c1ccc(Cl)cc1
CC1(C)CO[C@H](CC(=O)O)CN1
O=C1C=C(c2cccs2)CC(c2cccs2)C1n1cnc([N+](=O)[O-])c1 (centres undefined)
O=C(O)C1CCN(c2c([N+](=O)[O-])cc(C(F)(F)F)cc2[N+](=O)[O-])CC1
CC(=O)N1CCC2(CCN(Cc3ccccc3)CC2)CC1
CCOC(=O)N/N=C/c1ccc(F)cc1
CCN(c1ccccc1)S(=O)(=O)c1ccc(NC(=S)NC(=O)c2ccc(Br)o2)cc1
CC(=O)NC1=NN(c2ccccc2)C(=O)C1
CC(C)NC(=O)CC(=O)N/N=C/c1ccc(F)cc1
CN1CCN(c2ccc([N+](=O)[O-])cc2C(=O)N2CCOCC2)CC1
CN(C)C(=O)c1ccc(-c2ccc3ncnc(N4CCNCC4)c3c2)cc1

AC50, active:
CCOC(=O)c1oc2ccccc2c1NC(=O)c1cc(OC)cc(OC)c1 7.94 µM
c1ccc(CSc2nnc(-c3sccc3-n3cccc3)o2)cc1 15.8 µM
COc1ccc(C(=O)N2CCC3(CCN(Cc4ccncc4)CC3)CC2)cc1 15.8 µM
O=C(c1cc(C(F)(F)F)cc(C(F)(F)F)c1)N1CCC[C@@]2(CCN(Cc3ccncc3)C2)C1 0.501 µM
CNc1nc(-c2ccccc2Cl)nc2ccccc12 25.1 µM
C[C@@H](C(=O)NCCc1c[nH]c2ccccc12)[C@@H]1C[C@@]1(C)[C@@H](NC(=O)OCc1ccccc1)c1ccccc1 3.16 µM
COc1ccc(O[C@H]2C=C[C@@H](c3ccccc3)O[C@H]2CO/N=C2/[C@H]3O[C@@H]3[C@@H](O)[C@H]3[C@H]2CCn2c(=O)n(-c4ccccc4)c(=O)n23)cc1 3.16 µM
O=C(Cn1cccc1C(=O)c1ccccc1)NCc1cccs1 10 µM
O=c1c(-c2ccccc2)nc2cnc(N3CCNCC3)nc2n1Cc1ccc(F)cc1 3.16 µM
CCNc1ncc2nc(-c3cn(C)c4ccccc34)c(=O)n(Cc3cccc(OC)c3)c2n1 3.98 µM
Cc1cc(NCc2ccccn2)ccc1Br 12.6 µM
CC(=O)Nc1ccc(S(=O)(=O)NCC2CCC(C(=O)NCCC(C)C)CC2)cc1 (centres undefined) 17.8 µM
COC(=O)C/C=C\[C@@H](C)[C@@H](/C=N\OC[C@@H](O)[C@H]1O[C@H]2OC(C)(C)O[C@H]2[C@@H]1O)NS(=O)(=O)c1ccc(C)cc1 3.98 µM
Cn1nc(-c2ccc(N3CCOCC3)c(NS(=O)(=O)c3ccc(Cl)cc3)c2)c2ccccc2c1=O 1.41 µM
COc1ccccc1-c1cncnc1-n1ccnc1 0.251 µM
CN1/C(=C\C(=O)COC(=O)Cn2nnc(-c3ccccc3)n2)C(C)(C)c2ccccc21 14.1 µM
CCCNC(=O)OC[C@@H]1O[C@H](c2ccccc2)C=C[C@@H]1Oc1ccc(OC)cc1 3.98 µM
CC1CCN(C(=O)CN(C)S(=O)(=O)c2cccc3nsnc23)CC1 3.55 µM
CC1Cc2ccccc2N1C(=O)CCN1C(=O)C2C3C=CC(C3)C2C1=O (centres undefined) 1.41 µM
C/C(CCC(=O)OC[C@@H]1O[C@H](C#Cc2ccccc2)C=C[C@@H]1Oc1ccc(C)cc1)=N/OC[C@@H](O)COCc1ccco1 3.16 µM
COc1ccccc1Nc1nc(-c2sc(NC(=O)c3ccc([N+](=O)[O-])cc3)nc2C)cs1 8.91 µM
COc1ccc(NC(=O)N2CCCC3(CCN(C(=O)c4ccco4)CC3)C2)cc1 15.8 µM
COc1ccc(NC(C)=O)cc1NC(=O)CN1CCN(CC(=O)Nc2ccccc2Cl)CC1 12.6 µM
COc1ccc(C2C(C#N)=C(N)Oc3n[nH]c(C)c32)cc1CN1CCN(c2ccc(F)cc2)CC1 (centres undefined) 8.91 µM
Cc1cccc(NC(=O)CSc2nnc(-c3ccco3)c(-c3ccco3)n2)c1C 15.8 µM
COC(=O)C/C=C\[C@@H](C)[C@@H](/C=N\O[C@@H](C)c1cc(-c2c(C)cc(C)cc2C)no1)NS(=O)(=O)c1ccc(C)cc1 3.16 µM
COc1cc(/C=C\c2ccc(OC)cc2OC)cc(OC)c1 15.8 µM
CCN(CC)c1ccc(C(=O)OCc2cc(=O)oc3cc(O)ccc23)cc1 6.31 µM
CCn1c(C)c(/C=N/Nc2nc3ccccc3s2)c2ccccc21 8.91 µM
CC(C)C1NC(=S)N(Cc2ccccc2)C1=O (centres undefined) 14.1 µM
Cc1cc2c(nc1C)CCCCN2C[C@H](C)O/N=C\[C@@H](C)[C@H](OCc1ccccc1)C(C)C 3.98 µM
Cc1ccc(S(=O)(=O)CCc2nnc(NC(=O)COc3cccc(C)c3)s2)cc1 2.82 µM
COCC(=O)N1CCC2(CCCN(Cc3cc(C(F)(F)F)cc(C(F)(F)F)c3)C2)CC1 20 µM
O=S(=O)(c1cccc(-c2nnc(-c3ccc(Br)cc3)o2)c1)N1CCCCCC1 3.55 µM
COc1cccc(N2CCN(C(=S)Nc3cccc(C)c3)CC2)c1 3.55 µM
O=S(=O)(c1ccc(F)cc1)n1ccc(-c2cnc(-c3ccccc3)s2)n1 11.2 µM
O=c1c(-c2ccc(F)cc2)nc2cnc(N3CCNCC3)nc2n1C1CC1 15.8 µM
Cc1noc(C)c1C(=O)N1CCC[C@@]2(CCN(Cc3nccs3)C2)C1 15.8 µM
COC(=O)[C@@]1(Cc2ccc(F)cc2)[C@H]2c3cc(C(=O)N(C)C)n(CCCNc4ccc(C(F)(F)F)cc4Cl)c3C[C@H]2CN1C(=O)c1ccccc1 1.58 µM
Cc1noc(C)c1-c1ccc2ncnc(N3CCN(C)CC3)c2c1 25.1 µM
Cc1ccc(/C=C2\OC(=O)c3ccccc32)cc1 12.6 µM
Cc1cccc(CNc2ncncc2-c2ccc3c(c2)OCO3)c1 0.251 µM
CC(C)N1CCN(c2ccc(OC[C@@H]3CO[C@@](Cn4cncn4)(c4ccc(Cl)cc4Cl)O3)cc2)CC1 1.58 µM
COC(=O)C/C=C\[C@@H](C)[C@@H](/C=N\OC[C@@H]1O[C@H](c2ccccc2)C=C[C@@H]1Oc1ccc(OC)cc1)NS(=O)(=O)c1ccc(C)cc1 5.01 µM
COc1cccc(-c2nc(NCCc3c[nH]c4ccc(OC)cc34)c3ccccc3n2)c1 2 µM
c1ccc2c(N3CCNCC3)nc(-c3ccc4c(c3)OCO4)nc2c1 7.94 µM
Cc1ccccc1-c1cncnc1NCCN1CCOCC1 1.58 µM
FC(F)(F)c1ccccc1-c1cncnc1Nc1ccccc1 0.501 µM
CCOC(=O)Cn1c(=O)oc2cc(S(=O)(=O)NCCc3ccc(OCC)c(OCC)c3)ccc21 12.6 µM
CN1C(=O)/C(=N\OC(=O)c2cccc3ccccc23)c2ccccc21 28.2 µM
COc1cccc(-c2nc(N(C)Cc3ccco3)c3ccccc3n2)c1 10 µM
O=C1[C@H]2[C@H]3[C@H](O)[C@H](O)C/C(=N/OCc4ccccc4)[C@H]3CC[C@@H]2C(=O)N1Cc1ccc2c(c1)OCO2 1 µM
C[C@@H](C(=O)NCCc1c[nH]c2ccccc12)[C@H]1C[C@]1(C)[C@H](NC(=O)OCc1ccccc1)c1ccccc1 1.58 µM

activity, negative = inhibition, inactive:
N=C(N)SCc1ccc(Cl)cc1Cl (tested in a mixture with another compound) -3.48% [at 11.4 µM]
C[N+]1(CCC[N+]2(C)C[C@H]3[C@H](C2)[C@H]2C=C[C@@H]3CC2)CCOCC1 (some centres undefined) 31.7% [at 11.4 µM]
CCOC(=O)c1c2ccc(OCC(=O)N/N=C/c3ccc(Cl)cc3)cc2n2ccccc12 -26.7% [at 2.29 µM]
Cc1c(C)c2c(c(C)c1O)CC[C@@](C)(CCC[C@@H](C)CCC[C@@H](C)CCCC(C)C)O2 11.9% [at 25.6 µM]
CN(C)CCCN1c2ccc3ccccc3c2Sc2cccc(Cl)c21 -11.7% [at 11.4 µM]
Oc1c(CN2CCN(c3ccccc3)CC2)cc(Br)c2cccnc12 0.931% [at 11.4 µM]
CCOC(=O)Nc1nc(-c2ccccc2)c(C)s1 -11.6% [at 11.4 µM]
C[C@H](CN(C)C)C(=O)c1ccccc1C(=O)O -12.4% [at 11.4 µM]
O=C(NCCCN1CCCC1=O)c1ccc(CNS(=O)(=O)c2ccc(F)cc2)cc1 -13.5% [at 11.4 µM]
CC(CO)(CO)N=Cc1cc(I)cc(I)c1O -15.2% [at 11.4 µM]
O=C(/C=C\c1ccccc1)c1ccccc1O -15.8% [at 11.4 µM]
O=C(N/N=C1/C[C@@H](O)[C@@H](O)[C@@H]2[C@@H]3C(=O)N(Cc4ccccc4)C(=O)[C@H]3CC[C@H]12)OCc1ccccc1 -21.6% [at 11.4 µM]
COc1ccc(C(=O)c2ccccc2)c(O)c1 -12.2% [at 25.6 µM]
COc1ccc2nc(NCN3C(=O)c4ccccc4C3=O)sc2c1 -27.9% [at 11.4 µM]
Brc1ccc2ncnc(Nc3cccc4ccccc34)c2c1 20.8% [at 2.29 µM]
CC1(C)CC(=O)C/C(=N/NC(=O)CCCOc2ccc(Cl)cc2Cl)C1 -15.2% [at 2.29 µM]
COc1ccc2cc(C(=O)Nc3ccc(F)cc3)sc(=O)c2c1OC -4.97% [at 2.29 µM]
